Here are results for 36 molecules from article PMC5540273 (PLoS ONE, 2017).

Each structure is given as a SMILES string.
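Note: KINOMEscan kinase panel screen.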

For one assay, the system named is MAP3K1. To be noted: concentration: 1 μM, replicates: in singlicate; n = 1.
`COC(=O)C(Cc1ccccc1)NC(=O)NC1CCN(c2ccnc(Nc3ccc(F)cc3)n2)C1` (stereo not drawn) [GSK1379714]: the “%Inh” value was found to be 0%.

As to `CSc1ccc(-c2nc3n(c2-c2ccncc2)CCC3)cc1` [SKF-105561], the “%Inh” value came out at 0%.

`COc1ccc(Nc2nccc(N3CCC(NC(=O)c4cc5ccccc5s4)C3)n2)cc1` (stereo not drawn) [GSK1379738]: the “%Inh” value came out at 5%.

As for `Cc1ccc(NC(=O)Nc2ccc(Cl)cc2)cc1-c1ccc(C(=O)Nc2ccncc2)cc1` [GSK1398472], the “%Inh” value was 3%.

On to `CC(C)c1ccc(O)cc1Nc1ccnc2ccc(C(F)(F)F)cc12` [GW482059], for which the “%Inh” value came to 0%.

On to `COC(=O)c1cccc(NC(=O)NC2CCN(c3ccnc(Nc4ccc(F)cc4)n3)C2)c1` (stereo not drawn) [GSK1379725], for which the “%Inh” value amounted to 8%.

As for `O=c1cc(N2CCOCC2)nc2n(Cc3ccccc3F)ccn12` [GSK2297428], the “%Inh” value is 2%.

As for `Cc1ccccc1-c1cc(-c2c[nH]nc2-c2ccccn2)ccn1` [GW680061], the “%Inh” value was determined as 10%.

In the case of `COc1ccc(Nc2nccc(NCCNC(=O)Nc3cc(C)ccc3C)n2)cc1` [GSK1379899], the “%Inh” value is on record as 1%.

With `FC(F)(F)c1ccccc1-c1cc(-c2c[nH]nc2-c2ccccn2)ccn1` [GW679396], the “%Inh” value is listed as 11%.

Take `Cc1ccccc1Cn1ccn2c(=O)cc(N3CCOCC3)nc12` [GSK2269905]: the “%Inh” value is given as 2%.

Regarding `Cc1ccc(NC(=O)Nc2ccc(Cl)c(C(F)(F)F)c2)cc1-c1ccc(C(=O)Nc2ccncc2)cc1` [GSK1398470], the “%Inh” value came out at 3%.

In the case of `CCc1ccc(-c2ccc3c(c2)-c2n[nH]cc2S(=O)(=O)N3C)cc1`, the “%Inh” value amounted to 0%.

Consider `CNCc1ccc2nc(NC(=O)c3ccc(C(C)(C)C)cc3)cn2c1`, for which the “%Inh” value is reported as 19%.

With `Fc1ccc(-c2nn3cccc(F)c3c2-c2ccncc2)cc1` [GW475620], the “%Inh” value turned out to be 9%.

As to `CNc1nc(-c2ccc3c(N)n[nH]c3c2)cc(N2C[C@@H](C(=O)Nc3ccccc3)CC[C@H]2C)n1` [GSK2298859], the “%Inh” value was determined as 0%.

With `Cc1ccc(NC(=O)Nc2ccccc2F)cc1-c1ccc(C(=O)Nc2ccncc2)cc1` [GSK1398477], the “%Inh” value was 12%.

Turning to `Cc1ccc(NC(=O)c2ccc(Cl)cc2)cc1-c1ccc(C(=O)Nc2ccncc2)cc1` [GSK1398467], the “%Inh” value came to 12%.

For the molecule `COC(=O)C(NC(=O)NC1CCN(c2ccnc(Nc3ccc(F)cc3)n2)C1)c1ccccc1` (stereo not drawn) [GSK1379712], the “%Inh” value was determined as 6%.

With `Nc1nccc(-c2c(-c3ccc(F)cc3)ncn2C2CCN(Cc3ccccc3)CC2)n1` [SB-219980], the “%Inh” value amounted to 0%.

As to `NS(=O)(=O)c1cccc(N/C=C2\C(=O)Nc3ccc(S(=O)(=O)Cc4c(Cl)cccc4Cl)cc32)c1` [GSK398099], the “%Inh” value is reported as 15%.

As to `CN1c2ccc(-c3ccc(C(N)=O)cc3)cc2-c2[nH]ncc2S1(=O)=O`, the “%Inh” value turned out to be 0%.

Regarding `CNC(=O)c1ccc(C)c(-n2c(C)cc(OCc3ccc(F)cc3F)c(Br)c2=O)c1`, the “%Inh” value is 0%.

Regarding `Nc1ncnc2occ(-c3ccc4c(c3)CCN4C(=O)Cc3cc(F)ccc3F)c12` [GSK2645446], the “%Inh” value came to 0%.

Consider `Cc1c(Cn2c(C)c(C)n3c(=O)cc(N4CCOCC4)nc23)cccc1C(F)(F)F` [GSK2328680], for which the “%Inh” value is on record as 16%.

For the molecule `Cc1ccc(-c2nc(Nc3ccncc3)c3ccccc3n2)s1` [GSK189015], the “%Inh” value turned out to be 40%.

For `O=C1NC(=O)C(c2ccc(Cl)cc2)=C1Nc1cccc(Cl)c1` [SB-317651], the “%Inh” value amounted to 0%.

Consider `Cn1cnc2c(N)ncnc21` [SKF-97623], for which the “%Inh” value was 0%.

As for `Cc1ccc(NC(=O)Nc2ccccc2)cc1-c1ccc(C(=O)Nc2ccncc2)cc1` [GSK1398471], the “%Inh” value was 8%.

Regarding `CCn1c(-c2c(N)noc2C)nc2cnccc21` [SB-737856], the “%Inh” value was 0%.

Consider `COc1ccc(Nc2nccc(-c3ccc(NC(=O)c4cc5cc(F)ccc5[nH]4)cc3)n2)cc1` [GSK1229496], for which the “%Inh” value came out at 0%.

Take `Nc1cccc(-c2ccc3c(N)n[nH]c3c2)n1` [GSK2192730]: the “%Inh” value is given as 23%.

For `CS(=O)(=O)CCNCc1nc(-c2ccc3ncnc(Nc4ccc(OCc5ccccc5)c(Cl)c4)c3c2)cs1.Cl` [GW582764], the “%Inh” value is given as 6%.

In the case of `COc1ccc(Nc2nccc(N3CCC(NC(=O)C(C)c4ccc(Cl)cc4)C3)n2)cc1` (stereo not drawn) [GSK1379735], the “%Inh” value was 5%.

`Cc1cnc(N)c(/C=C/c2cncc(C(=O)NCCc3ccc(Cl)cc3Cl)c2)c1.Cl` [GSK190937]: the “%Inh” value is 7%.

`O=C(Nc1n[nH]c2nc(-c3cccs3)c(Br)cc12)C1CC1` [SB-735297]: the “%Inh” value was determined as 12%.

The test system of a further assay is MAP3K2. The settings on record: concentration: 1 μM, replicates: in singlicate; n = 1.
With `COC(=O)C(Cc1ccccc1)NC(=O)NC1CCN(c2ccnc(Nc3ccc(F)cc3)n2)C1` (stereo not drawn) [GSK1379714], the “%Inh” value was 0%.

With `CSc1ccc(-c2nc3n(c2-c2ccncc2)CCC3)cc1` [SKF-105561], the “%Inh” value is recorded as 3%.

For the molecule `COc1ccc(Nc2nccc(N3CCC(NC(=O)c4cc5ccccc5s4)C3)n2)cc1` (stereo not drawn) [GSK1379738], the “%Inh” value came to 0%.

As to `Cc1ccc(NC(=O)Nc2ccc(Cl)cc2)cc1-c1ccc(C(=O)Nc2ccncc2)cc1` [GSK1398472], the “%Inh” value turned out to be 16%.

Take `CC(C)c1ccc(O)cc1Nc1ccnc2ccc(C(F)(F)F)cc12` [GW482059]: the “%Inh” value is 0%.

For the molecule `COC(=O)c1cccc(NC(=O)NC2CCN(c3ccnc(Nc4ccc(F)cc4)n3)C2)c1` (stereo not drawn) [GSK1379725], the “%Inh” value was 11%.

Take `O=c1cc(N2CCOCC2)nc2n(Cc3ccccc3F)ccn12` [GSK2297428]: the “%Inh” value is 0%.

Consider `Cc1ccccc1-c1cc(-c2c[nH]nc2-c2ccccn2)ccn1` [GW680061], for which the “%Inh” value was 1%.

Regarding `COc1ccc(Nc2nccc(NCCNC(=O)Nc3cc(C)ccc3C)n2)cc1` [GSK1379899], the “%Inh” value was 0%.

In the case of `FC(F)(F)c1ccccc1-c1cc(-c2c[nH]nc2-c2ccccn2)ccn1` [GW679396], the “%Inh” value was 0%.

Regarding `Cc1ccccc1Cn1ccn2c(=O)cc(N3CCOCC3)nc12` [GSK2269905], the “%Inh” value is 0%.

For the molecule `Cc1ccc(NC(=O)Nc2ccc(Cl)c(C(F)(F)F)c2)cc1-c1ccc(C(=O)Nc2ccncc2)cc1` [GSK1398470], the “%Inh” value is given as 0%.

Regarding `CCc1ccc(-c2ccc3c(c2)-c2n[nH]cc2S(=O)(=O)N3C)cc1`, the “%Inh” value came out at 0%.

For the molecule `CNCc1ccc2nc(NC(=O)c3ccc(C(C)(C)C)cc3)cn2c1`, the “%Inh” value was determined as 21%.

As to `Fc1ccc(-c2nn3cccc(F)c3c2-c2ccncc2)cc1` [GW475620], the “%Inh” value stood at 8%.

With `CNc1nc(-c2ccc3c(N)n[nH]c3c2)cc(N2C[C@@H](C(=O)Nc3ccccc3)CC[C@H]2C)n1` [GSK2298859], the “%Inh” value is given as 0%.

Consider `Cc1ccc(NC(=O)Nc2ccccc2F)cc1-c1ccc(C(=O)Nc2ccncc2)cc1` [GSK1398477], for which the “%Inh” value was 5%.

For the molecule `Cc1ccc(NC(=O)c2ccc(Cl)cc2)cc1-c1ccc(C(=O)Nc2ccncc2)cc1` [GSK1398467], the “%Inh” value worked out at 0%.

With `COC(=O)C(NC(=O)NC1CCN(c2ccnc(Nc3ccc(F)cc3)n2)C1)c1ccccc1` (stereo not drawn) [GSK1379712], the “%Inh” value turned out to be 0%.

As for `Nc1nccc(-c2c(-c3ccc(F)cc3)ncn2C2CCN(Cc3ccccc3)CC2)n1` [SB-219980], the “%Inh” value is recorded as 29%.

In the case of `NS(=O)(=O)c1cccc(N/C=C2\C(=O)Nc3ccc(S(=O)(=O)Cc4c(Cl)cccc4Cl)cc32)c1` [GSK398099], the “%Inh” value worked out at 0%.

With `CN1c2ccc(-c3ccc(C(N)=O)cc3)cc2-c2[nH]ncc2S1(=O)=O`, the “%Inh” value turned out to be 21%.

`CNC(=O)c1ccc(C)c(-n2c(C)cc(OCc3ccc(F)cc3F)c(Br)c2=O)c1`: the “%Inh” value was 0%.

As for `Nc1ncnc2occ(-c3ccc4c(c3)CCN4C(=O)Cc3cc(F)ccc3F)c12` [GSK2645446], the “%Inh” value is reported as 6%.

As for `Cc1c(Cn2c(C)c(C)n3c(=O)cc(N4CCOCC4)nc23)cccc1C(F)(F)F` [GSK2328680], the “%Inh” value came to 0%.

In the case of `Cc1ccc(-c2nc(Nc3ccncc3)c3ccccc3n2)s1` [GSK189015], the “%Inh” value is 0%.

Consider `O=C1NC(=O)C(c2ccc(Cl)cc2)=C1Nc1cccc(Cl)c1` [SB-317651], for which the “%Inh” value is on record as 0%.

`Cn1cnc2c(N)ncnc21` [SKF-97623]: the “%Inh” value stood at 0%.

`Cc1ccc(NC(=O)Nc2ccccc2)cc1-c1ccc(C(=O)Nc2ccncc2)cc1` [GSK1398471]: the “%Inh” value is given as 0%.

Take `CCn1c(-c2c(N)noc2C)nc2cnccc21` [SB-737856]: the “%Inh” value is 17%.

As to `COc1ccc(Nc2nccc(-c3ccc(NC(=O)c4cc5cc(F)ccc5[nH]4)cc3)n2)cc1` [GSK1229496], the “%Inh” value was 5%.

`Nc1cccc(-c2ccc3c(N)n[nH]c3c2)n1` [GSK2192730]: the “%Inh” value worked out at 0%.

With `CS(=O)(=O)CCNCc1nc(-c2ccc3ncnc(Nc4ccc(OCc5ccccc5)c(Cl)c4)c3c2)cs1.Cl` [GW582764], the “%Inh” value is reported as 3%.

Turning to `COc1ccc(Nc2nccc(N3CCC(NC(=O)C(C)c4ccc(Cl)cc4)C3)n2)cc1` (stereo not drawn) [GSK1379735], the “%Inh” value came out at 0%.

As for `Cc1cnc(N)c(/C=C/c2cncc(C(=O)NCCc3ccc(Cl)cc3Cl)c2)c1.Cl` [GSK190937], the “%Inh” value stood at 0%.

Turning to `O=C(Nc1n[nH]c2nc(-c3cccs3)c(Br)cc12)C1CC1` [SB-735297], the “%Inh” value was determined as 7%.
